# Screens from PubChem BioAssay.
# Rows were chosen to be rich in hits. Some 1.6% of all compounds tested hit in one or more screens of this group.
# KCNQ2 block: blocks the rat KCNQ2 potassium channel | O88943 | CHO-K1 KCNQ2, FluxOR thallium flux, 20 min; active compounds read low | B-score at 10 µM | 1.1% of 310,000 active | AID 2156;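 active = fluorescence ratio B-score at most minus 3 library SDs, with starting brightness B-score within 2 library SDs, cut at about -5.5 in these data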
# Target sequence (O88943 whole entry, looked up): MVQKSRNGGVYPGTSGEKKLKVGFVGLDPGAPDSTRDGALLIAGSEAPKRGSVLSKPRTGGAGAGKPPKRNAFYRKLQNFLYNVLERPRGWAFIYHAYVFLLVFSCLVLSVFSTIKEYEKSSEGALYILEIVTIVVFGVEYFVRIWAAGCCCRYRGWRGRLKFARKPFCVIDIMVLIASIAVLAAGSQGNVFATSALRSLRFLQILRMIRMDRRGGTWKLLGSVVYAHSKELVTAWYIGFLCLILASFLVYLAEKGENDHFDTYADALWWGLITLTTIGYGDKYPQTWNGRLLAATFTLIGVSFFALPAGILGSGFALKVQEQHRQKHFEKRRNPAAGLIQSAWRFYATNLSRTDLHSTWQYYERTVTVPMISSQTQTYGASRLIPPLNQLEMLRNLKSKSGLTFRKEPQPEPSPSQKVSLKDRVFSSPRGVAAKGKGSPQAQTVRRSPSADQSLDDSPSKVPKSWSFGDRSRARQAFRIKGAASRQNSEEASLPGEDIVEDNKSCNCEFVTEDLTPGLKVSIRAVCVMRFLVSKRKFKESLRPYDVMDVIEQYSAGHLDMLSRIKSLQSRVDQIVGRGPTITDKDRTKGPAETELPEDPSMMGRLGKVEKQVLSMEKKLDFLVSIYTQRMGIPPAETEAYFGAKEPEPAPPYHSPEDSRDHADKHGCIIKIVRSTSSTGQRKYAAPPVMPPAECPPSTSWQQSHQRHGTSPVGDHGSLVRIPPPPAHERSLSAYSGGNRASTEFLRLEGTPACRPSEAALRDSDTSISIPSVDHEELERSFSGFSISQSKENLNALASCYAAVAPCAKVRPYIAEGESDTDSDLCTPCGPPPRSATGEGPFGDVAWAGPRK
# KCNQ2 pot: KCNQ2 (rat) channel potentiation. O88943. CHO-K1 KCNQ2, FluxOR thallium flux fluorescence; active compounds read high. B-score at 10 µM. 0.54% of 310,000 active. AID 2239;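 active = fluorescence ratio B-score at least 3 SD of library B-scores, with initial fluorescence B-score within 3 of them, cut at about 5.3 in these data; same plate scores as AID 2156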;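 note: B-score of peak minus minimum over baseline fluorescence ratio after K+ and Tl+ stimulus; positive B-score means potentiation of KCNQ2 with more thallium influx and brighter signal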
# Hits are given with their value; i = inactive; nt = no result given.
SMILES,KCNQ2 block,KCNQ2 pot
O=C(N/N=C/c1ccc([N+](=O)[O-])cc1)c1[nH]ncc1Br,i,i
CC(C)Oc1cccc(C(=O)C2CCCN(Cc3ccc(Oc4ncccn4)cc3)C2)c1 (stereo not given),-7.77,i
Cc1ccc(S(=O)(=O)N2CCN(CC(=O)NC3CCCc4ccccc43)CC2)c(C)c1 (stereo not given),-6.1,i
N#Cc1ccccc1/C=N/Nc1nc(-c2ccccc2)c2cc(Cl)ccc2n1,i,i
CCOC(=O)c1cc2sccc2n1CC(=O)N1CCCC1,i,i
Cc1nc(NC(=O)c2ccccc2)sc1-c1csc(Nc2cccc(F)c2)n1,i,i
CCC1Oc2ccc(C)cc2N(Cc2cccc(C)c2)C1=O (stereo not given),-5.89,i
COc1cccc(CNC(=O)c2cccc(S(=O)(=O)N3CCN(C)CC3)c2)c1,i,nt
Cc1nn(CC(=O)Nc2ccc(S(N)(=O)=O)cc2)c(=O)c2ccccc12,i,nt
Cc1c(C(=O)N2CCCCC2)nn(-c2ccc(Cl)cc2)c(=O)c1C#N,i,i
COc1ccc2nc(/N=C/c3c(C)[nH]n(-c4ccc(C)cc4)c3=O)sc2c1,i,21
CCCCn1c(N)c(N(CC)C(=O)c2ccccc2F)c(=O)[nH]c1=O,i,i
Cc1cc(C)cc(NC(=O)Cn2c(-c3ccccc3Cl)nc3ccccc32)c1,i,i
COc1ccc2nc(/N=C\N(C)C)sc2c1,i,nt
COc1cc(-c2cc(C(=O)Nc3cccc(C(C)=O)c3)c3ccccc3n2)cc(OC)c1OC,-5.6,i
CC(C)CN(CC(C)C)S(=O)(=O)c1cc([N+](=O)[O-])ccc1N1CCCCCC1,-6.08,i
O=[N+]([O-])c1ccc(CN2CCN(c3ccc(Cl)cc3)CC2)o1,i,nt
Cc1ccc(C)n1-c1ccc(C(=O)NN)s1,-5.7,i
O=C(CSc1nnc(Cc2cccs2)n1CCc1ccccc1)N1CCCc2ccccc21,-6.47,i
CN(Cc1ccc(F)cc1)C(=O)C(Cc1ccccc1)NC(=O)c1ccccc1 (stereo not given),i,nt
CCOC(=O)CCc1c(C)nc2c(c(C)nn2-c2ccc(C)cc2)c1C,i,i
CCCc1cc(-c2[nH]ncc2-c2ccc3c(c2)OCCCO3)c(O)cc1O,-8.53,i
CC(C)c1nc(C(=O)N2CCCC(CCC(=O)N(C)CCc3ccccn3)C2)cs1 (stereo not given),i,nt
CC1=C(C)CC(C(=O)NCc2cccc(Cl)c2)C(C(=O)O)C1 (stereo not given),i,i
Cc1ccc(/C=C/C(=O)CCC(=O)O)cc1,i,nt
SMILES,KCNQ2 block,KCNQ2 pot
COc1ccc(OCC(=O)NC(=S)N2CCCc3ccccc32)cc1,i,nt
S=C(NCc1ccc(Cl)cc1)NCc1ccco1,i,i
COC(=O)CC1COc2ccccc2N1C(=O)c1ccc(Br)cc1 (stereo not given),i,nt
CC(=O)c1cccc(NC(=O)NC2CC(=O)N(c3ccc4c(c3)OCCO4)C2)c1 (stereo not given),i,nt
COc1ccc2oc(C(=O)OCC(=O)N(C)C3CCCCC3)c(C)c2c1,i,i
O=C(Nc1nnc(-c2ccccc2)o1)c1cc(Cl)sc1Cl,i,i
COc1cccc(OCC(O)CN(CCO)Cc2ccccc2)c1 (stereo not given),i,nt
O=C(NCc1cccc(Br)c1)C1CC(c2ccccc2[N+](=O)[O-])=NO1 (stereo not given),i,nt
O=C1N/C(=N/O)S/C1=C/c1cccc([N+](=O)[O-])c1,i,i
O=C(CSCc1ccc(F)cc1)NCc1ccc2c(c1)OCO2,i,nt
CC1(C)Cc2c(C#N)c(NCc3ccco3)nc(-c3ccco3)c2CO1,i,i
OCC1(Cc2cccc(Cl)c2)CCCN(Cc2ccc(F)c(F)c2)C1 (stereo not given),i,nt
COC(=O)CSc1nc2cc(OC)ccc2cc1C#N,i,i
COC(=O)c1ccc(CNC(=O)c2c3c(nc4ccccc24)CCN(Cc2ccccc2)C3)cc1,-6.2,i
CCOc1cc(CNc2ccccc2)cc(Br)c1OCC(=O)NC(C)(C)C,-5.9,i
Cc1cccc(C)c1-n1c(C)nn(CC2CC2)c1=O,i,nt
Cc1ccc(C)n1-n1c(C)nc2sc3c(c2c1=O)CCCCC3,i,nt
O=C(NCCc1nc(-c2ccccc2)cs1)c1ccc(Br)cc1,i,nt
c1ccc(Oc2cccc(OCCCCSc3ncccn3)c2)cc1,-6.2,i
CC(c1ccco1)N(C(=O)c1ccccc1F)c1ccccn1 (stereo not given),i,i
CN(C)CCCNS(=O)(=O)c1ccc(N2CCC(c3ccc(Cl)cc3)=N2)cc1,-5.9,i
CC(C)Cc1cc(C(C)(C)C)ccc1OC(=S)N(C)C,-7.8,i
COc1ccccc1OCC(=O)N(Cc1nc(-c2ccccc2)no1)C(C)C,i,i
NCCNc1ccc(C(=O)N2c3ccccc3Sc3ccccc32)cc1[N+](=O)[O-],-8.1,i
Cc1cc(OC(C)C(=O)NCc2ccncc2)c2c(C)c(C)c(=O)oc2c1 (stereo not given),i,nt
SMILES,KCNQ2 block,KCNQ2 pot
CCOc1cc(CNCCSc2nnnn2C)cc(Br)c1OCc1ccccc1,i,nt
CCS(=O)(=O)N1Cc2ccccc2CC1C(=O)NCC12CC3CC(CC(C3)C1)C2 (stereo not given),-7.1,i
Cc1cccc(C(=O)OC(C)CN2C(C)CCCC2C)c1 (stereo not given),i,nt
O=C(NCCN1CCN(c2ccccc2)CC1)C1CCN(S(=O)(=O)c2cccc3nsnc23)CC1,i,i
O=C(N=C1SC2CS(=O)(=O)CC2N1c1cccc(Cl)c1Cl)C1CC1 (stereo not given),i,i
O=C(NCCCN1CCCC1=O)c1cc(-c2cccnc2)nc2ccc(Cl)cc12,-6.5,i
Cn1cc([N+](=O)[O-])c(C(=O)n2cccn2)n1,i,nt
CCOc1ccccc1NC(=O)c1ccccc1-c1ccccc1,-5.58,i
Cc1ccc(Sc2c(CO)c(-c3ccccc3)nn2C)cc1,i,nt
O=C(/C=C/c1ccc2c(c1)OCO2)NCCSCc1cccc(Cl)c1,i,nt
COc1ccccc1-c1cc(C(=O)NC2CCN(C)CC2)c2ccc(Cl)c(C)c2n1,-5.75,i
CCCc1cc(-c2[nH]ncc2-c2ccc(C(=O)OCC)o2)c(O)cc1O,i,i
COCc1ccc(CN2CCCC(C(=O)Nc3ccccc3-c3ccc(OC)cc3)C2)o1 (stereo not given),i,i
CCc1ccccc1Oc1ccc(S(=O)(=O)N2CCN(C)CC2)cn1,i,nt
CCOC(=O)c1ccccc1NC(=O)C1CCN(c2ncnc3sc(C)c(C)c23)CC1,-6,i
Cc1sc2ncnc(N3CCC(C(=O)Nc4ccccc4C(C)(C)C)CC3)c2c1C,i,nt
CC(=O)c1cccc(NC(=O)CCn2c(=O)oc3ccccc32)c1,i,i
COC(=O)c1cn(NC(=O)Cc2cccc(C(F)(F)F)c2)c(=O)c2ccccc12,i,i
OCC1(CCOc2ccccc2)CCN(Cc2ccncc2)CC1,i,nt
Cc1ccc(-c2noc(CN(C(=O)CCN3C(=O)c4ccccc4C3=O)C(C)C)n2)cc1,-5.7,i
Cc1[nH]c(C)c(S(=O)(=O)NCc2ccc(OC(C)C)cc2)c1C(=O)N1CCCC1,-5.65,i
Cc1cc(Br)c(NC(=O)CN(C)CCOc2ccccc2)c(Br)c1,i,nt
Cc1cc(C)cc(NC(=O)C2CC3CCC2C3)c1 (stereo not given),i,i
